PP5 inh: PP5 phosphatase inhibitors, primary screen, biochemical, fluorescence. AID 1987, 2009. 0.18% of 320,000 active. purified PP5c, OMFP substrate fluorescence. inhibition, % at 6.7 µM;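 active = inhibition above the campaign's mean inhibition across all tested compounds plus 3 SD, cut at about 9.5% in these data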;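 note: 0% = DMSO only and 100% = 100 µM cantharidin control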
PP1 counter: PP1-alpha phosphatase inhibitors, primary screen, counter-screen for PP5 inhibitor project, biochemical, fluorescence, OMFP substrate, single point. Serine/threonine-protein phosphatase PP1-alpha catalytic subunit (Homo sapiens), P62136. purified PP1alpha. inhibition, % at 6.7 µM. 0.9% of 320,000 active;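 active = inhibition above the mean inhibition of all tested compounds plus 3 SD, computed separately for each screening campaign, cut at about 15% in these data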
Target sequence (P62136 whole entry, looked up): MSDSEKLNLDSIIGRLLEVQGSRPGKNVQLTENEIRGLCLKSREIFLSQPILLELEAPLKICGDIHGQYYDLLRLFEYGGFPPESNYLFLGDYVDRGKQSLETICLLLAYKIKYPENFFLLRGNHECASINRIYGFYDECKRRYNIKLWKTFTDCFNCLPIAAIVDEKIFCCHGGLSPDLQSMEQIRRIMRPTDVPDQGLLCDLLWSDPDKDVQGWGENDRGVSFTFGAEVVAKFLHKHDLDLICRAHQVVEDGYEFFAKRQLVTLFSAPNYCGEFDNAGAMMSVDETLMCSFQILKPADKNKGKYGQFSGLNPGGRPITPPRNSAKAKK
MsrA inhibitor: bovine MsrA enzyme inhibitors, primary screen, biochemical, absorbance, HTS. 0.75% of 360,000 active. inhibition, % at 15.5 µM. purified bovine MsrA, absorbance read-out. AID 651718, 2012. Methionine sulfoxide reductase A (Bos taurus); in the data active = inhibition above about 4.5%;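 note: 0% = vehicle wells with enzyme and 100% = reference inhibitor wells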
bovine MsrA act: bovine MsrA enzyme activators, primary screen, biochemical, absorbance, HTS; Methionine sulfoxide reductase A (Bos taurus); purified bovine MsrA, absorbance read-out; activation, % at 10.6 µM; 0.3% of 360,000 active; in the data active = activation above about 7.5%;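 note: 0% = vehicle and 100% = reference activator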
EBNA-1 inhibitor: EBNA-1 DNA-binding inhibitors, primary screen, biochemical, fluorescence polarization. 0.34% of 300,000 active. AID 1950, 2009. inhibition, % at 14.8 µM; in the data active = inhibition above about 28%
ZTA DNA inh: ZTA (EBV) inhibition in EBNA-1 counter-screen; P03206; inhibition, % at 11 µM; 0.15% of 320,000 active; ZTA-DNA binding, fluorescence polarization; in the data active = inhibition above about 33%
Target sequence (P03206 whole entry, looked up): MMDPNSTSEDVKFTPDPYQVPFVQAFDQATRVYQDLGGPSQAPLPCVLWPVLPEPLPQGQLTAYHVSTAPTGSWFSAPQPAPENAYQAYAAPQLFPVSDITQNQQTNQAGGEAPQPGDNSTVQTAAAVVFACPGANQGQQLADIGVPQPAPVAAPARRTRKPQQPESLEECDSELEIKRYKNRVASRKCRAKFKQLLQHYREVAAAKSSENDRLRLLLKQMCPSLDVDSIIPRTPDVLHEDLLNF
Starred values were filed as active, the others as inactive. This is a sample that favours compounds with a hit; in the whole collection about 2.3% have one here.

How did COc1ccccc1CNC(=O)C1CCC(CNc2c(N3CCC(C)CC3)c(=O)c2=O)CC1 (stereo unspecified) do in these assays?
PP5 inh: 0; PP1 counter: -4; MsrA inhibitor: 1; bovine MsrA act: -4; EBNA-1 inhibitor: -14; ZTA DNA inh: -18

How did O=C(NC(=S)Nn1cnc2c(cnn2-c2ccccc2)c1=O)c1ccc(Oc2ccccc2)cc1 do in these assays?
PP5 inh: 0; PP1 counter: -2; MsrA inhibitor: -1; bovine MsrA act: -3; EBNA-1 inhibitor: 31*; ZTA DNA inh: -1

How did COc1cccc2cc(C(=O)C3=C(O)C(=O)N(CCN4CCOCC4)C3c3ccc(Cl)cc3)oc12 (stereo unspecified) do in these assays?
PP5 inh: 2; PP1 counter: 8; MsrA inhibitor: 0; bovine MsrA act: -1; EBNA-1 inhibitor: 0; ZTA DNA inh: 8

Results for COc1ccc(/C=N/N=C(\N)c2nonc2N)cc1OC ?
PP5 inh: 2; PP1 counter: -6; MsrA inhibitor: 4.6*; bovine MsrA act: -3; EBNA-1 inhibitor: 5; ZTA DNA inh: 4

What do the screens show for `C=C(C)CN1CCN(S(=O)(=O)c2ccc(C)c(N(C)S(=O)(=O)c3ccc(C)cc3)c2C)CC1`?
PP5 inh: 3; PP1 counter: -1; MsrA inhibitor: 1; bovine MsrA act: 0; EBNA-1 inhibitor: -1; ZTA DNA inh: -7

Results for COc1ccc(/C=N/NC(=O)c2nnn(-c3nonc3N)c2-c2cccs2)cc1OC ?
PP5 inh: 5; PP1 counter: -3; MsrA inhibitor: 4.6*; bovine MsrA act: -3; EBNA-1 inhibitor: -8; ZTA DNA inh: -15

Results for N#CCC(=O)Nc1ccc(C(=O)OCC(=O)c2ccc3c(c2)NC(=O)CO3)cc1 ?
PP5 inh: 2; PP1 counter: 16*; MsrA inhibitor: 1; bovine MsrA act: -8; ZTA DNA inh: -23

Results for O=C(N/N=C/c1ccncc1)c1cccc(N/N=C/c2ccncc2)c1 ?
PP5 inh: 1; PP1 counter: -3; MsrA inhibitor: 2; bovine MsrA act: -5; EBNA-1 inhibitor: 9; ZTA DNA inh: -6

Results for CC(=O)Nc1ccc(NC(=O)C(Sc2ccccc2)c2ccccc2)cc1 (stereo unspecified) ?
PP5 inh: 0; PP1 counter: -6; MsrA inhibitor: -1; bovine MsrA act: -2; EBNA-1 inhibitor: 4; ZTA DNA inh: 12

Results for Cc1ccc(-c2nc(NCCN(C)C)c3ccccc3n2)cc1 ?
PP5 inh: -1; PP1 counter: -3; MsrA inhibitor: 0; bovine MsrA act: -8; EBNA-1 inhibitor: -1; ZTA DNA inh: -7

Results for O=c1c2ccccc2nc(/C=C/c2ccccc2)n1CCCO ?
PP5 inh: 2; PP1 counter: -1; MsrA inhibitor: 4.6*; bovine MsrA act: -14; EBNA-1 inhibitor: 5; ZTA DNA inh: -16

What do the screens show for `CCOC(=O)[C@]12CCCC=C1N(CCC1=CCCCC1)C(=O)[C@H](CC(=O)NCC1CCCCC1)C2`?
MsrA inhibitor: 1

Results for COc1ccccc1S(=O)(=O)Nc1cc(C)nn1-c1ccc(C)cc1 ?
PP5 inh: 3; PP1 counter: -2; MsrA inhibitor: 1; bovine MsrA act: -3; EBNA-1 inhibitor: -27; ZTA DNA inh: 6

Results for O=C(O)CN1C(=O)/C(=C\c2cc(Br)ccc2OCc2ccc(F)cc2)SC1=S ?
PP5 inh: 4; PP1 counter: 17*; MsrA inhibitor: 1; bovine MsrA act: -6; EBNA-1 inhibitor: 1; ZTA DNA inh: 18

How did CCSc1nnc(NC(=O)c2ccccc2C)s1 do in these assays?
PP5 inh: 0; PP1 counter: -4; MsrA inhibitor: -2; bovine MsrA act: -4; EBNA-1 inhibitor: 2; ZTA DNA inh: 3

What do the screens show for `Cc1ccc(C(=O)C2=C(O)C(=O)N(Cc3cccnc3)C2c2ccc(Cl)c(Cl)c2)o1` (stereo unspecified)?
PP5 inh: 1; PP1 counter: 30*; bovine MsrA act: -7; EBNA-1 inhibitor: 1; ZTA DNA inh: -26

How did Cc1cccc(N2C(=O)C(O)=C(C(=O)c3cccs3)C2c2ccc(Cl)cc2)n1 (stereo unspecified) do in these assays?
PP5 inh: 1; PP1 counter: 17*; MsrA inhibitor: 1; bovine MsrA act: -3; EBNA-1 inhibitor: 2; ZTA DNA inh: 11

Results for Cc1ccc(C(=O)c2nc3c(n2O)CCCC3)cc1 ?
PP5 inh: -1; PP1 counter: -1; MsrA inhibitor: 2; bovine MsrA act: -5; EBNA-1 inhibitor: 2; ZTA DNA inh: 5

What do the screens show for `O=c1cnnc(N/N=C/c2cccs2)[nH]1`?
PP5 inh: -1; PP1 counter: -4; MsrA inhibitor: 4.6*; bovine MsrA act: -4; EBNA-1 inhibitor: 3; ZTA DNA inh: 9

What do the screens show for `Cn1c(=O)c(=O)n(C)c2cc([N+](=O)[O-])c([N+](=O)[O-])cc21`?
PP5 inh: -1; PP1 counter: -2; MsrA inhibitor: 5.1*; bovine MsrA act: 2; EBNA-1 inhibitor: 0; ZTA DNA inh: 22

What do the screens show for `CN(C)c1nc(NCc2ccccc2)nc(SCC(=O)Nc2ccccc2)n1`?
PP5 inh: 2; PP1 counter: 0; MsrA inhibitor: 1; bovine MsrA act: 18*; EBNA-1 inhibitor: 5; ZTA DNA inh: -3

Results for COC(=O)c1sccc1NC(=O)c1ccc(C)o1 ?
PP5 inh: -1; PP1 counter: -3; MsrA inhibitor: 1; bovine MsrA act: -1; EBNA-1 inhibitor: -11; ZTA DNA inh: 5

How did Cn1c(=O)c(C(=O)COC(=O)c2cc(-c3ccco3)nc3ccccc23)c(N)n(CC2CC2)c1=O do in these assays?
PP5 inh: 4; PP1 counter: 21*; EBNA-1 inhibitor: 10; ZTA DNA inh: -2

What do the screens show for `COc1ccc(-c2csc(NC(=O)C3CC(=O)N(c4ccc5c(c4)OCCO5)C3)n2)cc1` (stereo unspecified)?
PP5 inh: 0; PP1 counter: 10; MsrA inhibitor: -1; bovine MsrA act: -2; EBNA-1 inhibitor: -7; ZTA DNA inh: -6

Results for Cc1cccc(C)c1NC(=O)C(c1ccccc1)n1c(=O)c(-c2ccco2)nc2ccccc21 (stereo unspecified) ?
MsrA inhibitor: 2

How did O=c1[nH]c(C2CCN(S(=O)(=O)c3ccccc3C(F)(F)F)CC2)nc2c1nnn2Cc1cccc(F)c1 do in these assays?
PP5 inh: 1; PP1 counter: 16*; MsrA inhibitor: 1; bovine MsrA act: 2; EBNA-1 inhibitor: 0; ZTA DNA inh: -3

How did Nc1[nH]c(C(=O)c2ccccc2)c(-c2ccc(Cl)cc2)c1C(=O)c1c[nH]c2cc(F)ccc12 do in these assays?
MsrA inhibitor: 1

What do the screens show for `Cc1cnc(N)c2c(=O)oc3ccccc3c12`?
PP5 inh: -1; PP1 counter: -2; MsrA inhibitor: 0; bovine MsrA act: -3; EBNA-1 inhibitor: 12; ZTA DNA inh: 11

Compound activity: PubChem, The Scripps Research Institute Molecular Screening Center
